Inconclusive results are not listed. Values without a mark were called inactive. The source made the active and inactive calls. Calls follow the shape of the dose curve; as a rule, active = well fitted activation curve with a large enough effect; inconclusive = small, poorly fitted or top-dose-only effect; inactive = no such curve, though single readings can be large or run the other way.

40 molecules from PubChem BioAssay AID488832 (National Center for Advancing Translational Sciences (NCATS), 2010) can be followed below.

This assay can be described thus: Confirmation Concentration-Response Assay for Enhancers of SMN2 Splice Variant Expression for Further Probe SAR. The note with it: HEK293 SMN2 exon7-luciferase splicing reporter, luminescence, 30-36 h; series mostly up to 46.1 µM; activity, positive = activation: at the top concentration. From the text: NIH Chemical Genomics Center [NCGC] NIH Molecular Libraries Probe Production centers Network [MLPCN] MLPCN Grant: R03 MH084179-01 Assay Submitter (PI): Elliot Androphy NCGC Assay Overview: Spinal muscular atrophy (SMA) is caused by insufficient levels of the survival motor neuron protein SMN. The SMN locus on chromosome 5q13 contains two inverted copies of SMN called SMN1 and SMN2 which are 99% identical at the amino acid level. SMN1 is a fully functional protein and SMN2 skips exon 7 90% of the time. Skipping of exon 7 produces non-functional protein product. 10% of the SMN2 protein includes exon 7 and is fully functional. In the SMA disease state, mutations in the SMN1 locus are the cause of the disease state. Because only 10% of SMN2 is of the fully functional form, it is not sufficient to overcome the deficiency produced by the loss of the SMN1 product. A therapy that either increase the amount of SMN2 product made or to increase the inclusion of exon 7 has been proposed for the treatment of SMA. We have designed an assay to identify small molecules that can increase the amount of functional SMN2 product by appending a luciferase reporter gene after the native SMN2 gene, such that inclusion of exon 7 in the expressed product places the luciferase sequence in frame, thus generating functional luciferase enzyme.
NCGC Assay Protocol Summary: This screen utilizes a luciferase reporter gene assay, combining the promoter with the major portion of the native SMN2 cDNA (exons 1 -7, intron 8 , exon 8 fused to luciferase) stably expressed in HEK293 cells. Compounds that increase luciferase signal presumably enhance expression of the functional SMN2 splice variant. Passaging media contained DMEM w/ glutamax (+phenol red) 10% FCS, 1x pen/strep, 200 ug/ml hygro, 1x sodium pyruvate. Assay media contained DMEM w/ glutamax (-phenol red) 10% FCS, 1x pen strep, 1x pyruvate Sequence, Parameter, Value, Description (1) Cells, 5 uL, 2000 cells/well, 1536 TC treated White solid bottom plate (2) Time, 10-12 hours, 37C 5% CO2 (3) Compound, 23 nl, MLSMR Library (4) Control Compound, 23 nL, Sodium butyrate st 4.5mM (final) conc (5) Time, 30-36 hours, 37C 5% CO2 (6) Reagent, 3 ul, One Glo (TM) from Promega (7) Time, 5-15 minutes, Room temp (8) Detector, Viewlux: luminescent read, 60 second integration, high speed 2x binning Keywords: Spinal muscular atrophy, SMA, SMN2, high throughput screening, MLSMR, MLPCN, NIH Roadmap, qHTS and NCGC
As to `COc1ccc(-c2cnc(N3CCC(C(N)=O)CC3)s2)cc1OC`, the Potency was 7.72 µM (active).

Turning to `NC(=O)C1CCN(c2nc(-c3ccc([N+](=O)[O-])cc3)cs2)CC1`, the Potency is 5.47 µM (active).

For `O=C(O)C1CCN(c2nc(-c3ccc(Br)cc3)cs2)CC1`, the Potency is 2.44 µM (active).

`NC(=O)C1CCN(c2ncc(-c3cccc(N4CCOCC4)c3)s2)CC1`: the Potency was 1.94 µM (active).

On to `Cc1ccc(-c2cnc(N3CCC(C(N)=O)CC3)s2)cc1`, for which the Potency was 0.0688 µM (active).

Take `CC(=O)N1CCN(c2nc(-c3ccc(Br)cc3)cs2)CC1`: the Potency is 2.44 µM (active).

`NC(=O)C1CCN(c2ncc(-c3cccc(F)c3)s2)CC1`: the Potency is 1.94 µM (active).

For the molecule `NC(=O)C1CCN(c2nc(-c3ccc(N4CCCCC4)nc3)cs2)CC1`, the Potency was 3.45 µM (active).

`NC(=O)C1CCN(c2nc(-c3ccc4c(c3)OCCCO4)cs2)CC1`: the Potency was 0.487 µM (active).

On to `CC(C)Oc1cccc(-c2cnc(N3CCC(C(N)=O)CC3)s2)c1`, for which the Potency is 0.0688 µM (active).

Consider `CCOC(=O)C1CCN(c2ncc(-c3ccc4c(c3)OCCCO4)s2)CC1`, for which the Potency is 0.0274 µM (active).

Take `CN(C)c1cccc(-c2nnc(N3CCC(C(N)=O)CC3)s2)c1`: the Potency was 0.218 µM (active).

Regarding `NC(=O)C1CCN(c2ncc(-c3ccc4c(c3)OCCCO4)s2)CC1`, the Potency was 0.0307 µM (active).

For the molecule `COc1ccccc1-c1csc(N2CCC(C(N)=O)CC2)n1`, the “activity, positive = activation” value was -17.9%.

Consider `CC(=O)C1CCN(c2ncc(-c3ccc4c(c3)OCCCO4)s2)CC1`, for which the “activity, positive = activation” value was -9.36%.

Turning to `CNC(=O)C1CCN(c2nc(-c3ccc(Br)cc3)cs2)CC1`, the Potency was 4.87 µM (active).

`NC(=O)C1CCN(c2nccc(-c3ccc4c(c3)OCCO4)n2)CC1`: the Potency was 1.09 µM (active).

As to `c1c[nH]c(C2CCN(c3ncc(-c4ccc5c(c4)OCCCO5)s3)CC2)n1`, the Potency was 2.18 µM (active).

As to `Brc1ccc(-c2csc(N3CCC(c4nn[nH]n4)CC3)n2)cc1`, the Potency is 17.3 µM (active).

For the molecule `CC(C)(C)OC(=O)NC1CCN(c2nc(-c3ccc(Br)cc3)cs2)CC1`, the “activity, positive = activation” value was -21.7%.

With `NC(=O)C1CCN(c2nc(-c3cccc4sc5ccccc5c34)cs2)CC1`, the Potency was 13.7 µM (active).

Consider `NC(=O)C1CCN(c2nc(-c3ccc(N)cc3)cs2)CC1`, for which the “activity, positive = activation” value is 4.35%.

Regarding `NC(=O)N1CCN(c2nc(-c3ccc(Br)cc3)cs2)CC1`, the Potency is 13.7 µM (active).

Take `CN(C)c1cccc(-c2nc(N3CCC(C(N)=O)CC3)ncc2F)c1`: the Potency was 0.345 µM (active).

Consider `CN(C)c1cccc(-c2ncc(F)c(N3CCC(C(N)=O)CC3)n2)c1`, for which the Potency was 2.44 µM (active).

Take `O=C(O)C1CCN(c2ncc(-c3ccc4c(c3)OCCCO4)s2)CC1`: the Potency was 0.0087 µM (active).

Take `NC(=O)C1CCN(c2ncc(Br)cn2)CC1`: the “activity, positive = activation” value was 4.35%.

As for `NC(=O)C1CCN(c2ncnc(-c3ccc4c(c3)OCCCO4)n2)CC1`, the Potency is 2.44 µM (active).

`CN(C)c1cccc(-c2ccnc(N3CCC(C(N)=O)CC3)n2)c1`: the Potency was 0.688 µM (active).

As to `NC(=O)C1CCN(c2nc(-c3ccc4c(c3)OCO4)cs2)CC1`, the Potency is 1.37 µM (active).

For the molecule `NC(=O)C1CCN(c2ncc(-c3ccc4c(c3)OCO4)s2)CC1`, the Potency was 0.0487 µM (active).

`CN(C)c1cccc(-c2cnc(N3CCC(C(N)=O)CC3)nc2)c1`: the Potency is 0.547 µM (active).

Regarding `Brc1ccc(-c2csc(N3CCNCC3)n2)cc1`, the “activity, positive = activation” value is -82.8%.

`O=C(NCc1ccccc1)C1CCN(c2nc(-c3ccc(Br)cc3)cs2)CC1`: the “activity, positive = activation” value is -4.76%.

`CC(=O)C1CCN(c2ncc(-c3cccc(N(C)C)c3)s2)CC1`: the Potency is 2.74 µM (active).

Consider `CC(C)(C)c1ccc(-c2csc(N3CCC(C(N)=O)CC3)n2)cc1`, for which the Potency was 2.74 µM (active).

`NC(=O)C1CCN(c2nccc(-c3ccc(Br)cc3)n2)CC1`: the Potency is 0.244 µM (active).

Take `NC(=O)C1CCN(c2nc(-c3ccccc3)cs2)CC1`: the Potency is 3.07 µM (active).

On to `CC(=O)NC1CCN(c2nc(-c3ccc(Br)cc3)cs2)CC1`, for which the “activity, positive = activation” value was -49.7%.

Regarding `N#Cc1ccccc1-c1csc(N2CCC(C(N)=O)CC2)n1`, the “activity, positive = activation” value is 10%.
